Data published in PubChem BioAssay (EPA / NIEHS).
Several values for one entry are separate records, joined by “and”; a condition that tells them apart may be missing. Identical values can stand only once. Activity calls are given as the source filed them. How the source made its calls: active means hit-call score of the fitted dose curve at least 0.9, where 1 is the maximum; inactive means score below 0.9.

Key:
[1] = read-out: Tissue Factor, F3 (gene 2152); test: BSK_CASM3C_TissueFactor: BioMAP Diversity Plus: CASM3C Assay for Tissue Factor Biomarker Activity (AID 2283052); settings: primary human coronary artery smooth muscle cells; actives raise or lower the signal;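 further: cell surface tissue factor protein level read by ELISA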
[2] = read-out: Urokinase-type plasminogen activator receptor (uPAR), PLAUR (gene 5329); test: BSK_CASM3C_uPAR: BioMAP Diversity Plus: CASM3C Assay for Urokinase-type plasminogen activator receptor (uPAR) Biomarker Activity (AID 2283054); settings: primary human coronary artery smooth muscle cells; actives raise or lower the signal;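 further: cell-surface uPAR protein level quantified by ELISA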
[3] = read-out: Collagen III, COL3A1 (gene 1281); test: BSK_hDFCGF_CollagenIII: BioMAP Diversity Plus: hDFCGF Assay for Collagen III Biomarker Activity (AID 2283056); settings: primary human foreskin fibroblasts; actives raise or lower the signal
How it was run: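 Human foreskin fibroblast primary cultures sampled 24 h after dosing; Collagen III quantified by ELISA. Signal fitted bidirectionally against DMSO baseline.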

[4] = read-out: Epidermal growth factor receptor (EGFR), EGFR (gene 1956); test: BSK_hDFCGF_EGFR: BioMAP Diversity Plus: hDFCGF Assay for Epidermal growth factor receptor (EGFR) Biomarker Activity (AID 2283057); settings: primary human foreskin fibroblasts; actives raise or lower the signal
How it was run: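 ELISA readout of EGFR on human dermal fibroblasts (primary foreskin cells), 24 h post-dosing; bidirectional curve fit vs DMSO baseline, gain or loss of signal scored.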

[5] = read-out: Interleukin-8 (IL8), CXCL8 (gene 3576); test: BSK_hDFCGF_IL8: BioMAP Diversity Plus: hDFCGF Assay for Interleukin-8 (IL8) Biomarker Activity (AID 2283058); settings: primary human foreskin fibroblasts; actives raise or lower the signal
How it was run: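 Primary human foreskin fibroblasts (hDFCGF system) dosed with chemical; IL-8 measured by ELISA 24 hours later. Bidirectional curve fitting relative to DMSO baseline; cytotoxicity tracked in parallel cultures by SRB total protein staining.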

[6] = read-out: Macrophage colony-stimulating factor (MCSF), CSF1 (gene 1435); test: BSK_hDFCGF_MCSF: BioMAP Diversity Plus: hDFCGF Assay for Macrophage colony-stimulating factor (MCSF) Biomarker Activity (AID 2283060); settings: primary human foreskin fibroblasts; actives raise or lower the signal
How it was run: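 Human foreskin fibroblast primary cultures; M-CSF measured by ELISA 24 hours after chemical dosing. Bidirectional fitting relative to DMSO, with overt cytotoxicity tracked by parallel SRB total-protein staining (0.1% SRB, 10% TCA fixation, 560 nm).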

[7] = BSK_hDFCGF_SRB: Viability Assessment in the BioMAP Diversity Plus: hDFCGF Assay (AID 2283061); settings: primary human foreskin fibroblasts;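 further: cells exposed to compound for 24 h before the read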
How it was run: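 Human foreskin fibroblasts in 96-well plates were treated 24 h. Total protein was measured by 0.1% SRB staining after 10% TCA fixation, read at 560 nm. Data were fitted bidirectionally against DMSO.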

[8] = read-out: TIMP metallopeptidase inhibitor 1 (TIMP1), TIMP1 (gene 7076); test: BSK_hDFCGF_TIMP1: BioMAP Diversity Plus: hDFCGF Assay for TIMP metallopeptidase inhibitor 1 (TIMP1) Biomarker Activity (AID 2283062); settings: primary human foreskin fibroblasts; actives raise or lower the signal
How it was run: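 Human foreskin fibroblast primary cultures dosed for 24 h; secreted/surface TIMP-1 quantified by ELISA. Bidirectional curve fitting against DMSO baseline; cytotoxicity tracked in parallel cultures by SRB total-protein staining.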

[9] = read-out: Monokine induced gamma interferon (MIG), CXCL9 (gene 4283); test: BSK_hDFCGF_MIG: BioMAP Diversity Plus: hDFCGF Assay for Monokine induced gamma interferon (MIG) Biomarker Activity (AID 2283063); settings: primary human foreskin fibroblasts; actives raise or lower the signal
How it was run: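 MIG/CXCL9 measured by ELISA 24 h after dosing primary human skin fibroblasts. Activity fitted in both directions against DMSO controls. Cytotoxicity was checked in parallel cultures by SRB staining read at 560 nm.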

[10] = read-out: Matrix Metallopeptidase 1 (MMP1), MMP1 (gene 4312); test: BSK_hDFCGF_MMP1: BioMAP Diversity Plus: hDFCGF Assay for Matrix Metallopeptidase 1 (MMP1) Biomarker Activity (AID 2283064); settings: primary human foreskin fibroblasts; actives raise or lower the signal
How it was run: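 MMP1 levels quantified by ELISA 24 h after dosing human dermal fibroblast cultures, with parallel SRB total-protein staining for overt cytotoxicity. Data fitted in both directions against DMSO baseline.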

[11] = read-out: Vascular cell adhesion molecule 1 (VCAM1), VCAM1 (gene 7412); test: BSK_hDFCGF_VCAM1: BioMAP Diversity Plus: hDFCGF Assay for Vascular cell adhesion molecule 1 (VCAM1) Biomarker Activity (AID 2283065); settings: primary human foreskin fibroblasts; actives raise or lower the signal;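 on AC50: VCAM-1 protein level quantified by ELISA after 24 h chemical exposure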
How it was run: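 Human foreskin fibroblast primary cells dosed with chemical, VCAM-1 measured by ELISA at 24 h. Bidirectional curve fitting relative to DMSO as negative control/baseline.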

[12] = read-out: Plasminogen activator inhibitor-1 (PAI1), SERPINE1 (gene 5054); test: BSK_hDFCGF_PAI1: BioMAP Diversity Plus: hDFCGF Assay for Plasminogen activator inhibitor-1 (PAI1) Biomarker Activity (AID 2283066); settings: primary human foreskin fibroblasts; actives raise or lower the signal
How it was run: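 ELISA readout of PAI-1 from primary human skin fibroblast cultures, 24 h after compound addition. Gain or loss of signal was fitted bidirectionally against DMSO baseline.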

[13] = read-out: Intercellular Adhesion Molecule 1 (ICAM1), ICAM1 (gene 3383); test: BSK_KF3CT_ICAM1: BioMAP Diversity Plus: KF3CT Assay for Intercellular Adhesion Molecule 1 (ICAM1) Biomarker Activity (AID 2283067); settings: primary human keratinocytes with fibroblasts; actives raise or lower the signal
How it was run: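 Human keratinocyte–foreskin fibroblast co-culture was treated for 24 h. Cell-surface ICAM-1 was quantified by ELISA, fitted bidirectionally relative to DMSO. Cytotoxicity was checked in parallel cultures by SRB total-protein staining.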

[14] = read-out: Interferon-gamma inducible Protein 10 (IP10), CXCL10 (gene 3627); test: BSK_KF3CT_IP10: BioMAP Diversity Plus: KF3CT Assay for Interferon-gamma inducible Protein 10 (IP10) Biomarker Activity (AID 2283068); settings: primary human keratinocytes with fibroblasts; actives raise or lower the signal
How it was run: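 In a primary skin co-culture of keratinocytes and fibroblasts, IP-10 is quantified by ELISA at 24 h after dosing. SRB staining of parallel wells monitors overt toxicity. Curves are fitted both directions against DMSO.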

[15] = BSK_KF3CT_SRB: Viability Assessment in the BioMAP Diversity Plus: KF3CT Assay (AID 2283069); settings: primary human keratinocytes with fibroblasts;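 further: total protein by sulforhodamine B staining as a cytotoxicity measure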
How it was run: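 Cytotoxicity was gauged by SRB staining (0.1% SRB, 10% TCA fixation, 560 nm) of parallel cultures at 24 h. The cells were primary human skin keratinocytes co-cultured with fibroblasts, and activity was fitted in both directions against DMSO.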

[16] = read-out: Interleukin-1 alpha (IL1a), IL1A (gene 3552); test: BSK_KF3CT_IL1a: BioMAP Diversity Plus: KF3CT Assay for Interleukin-1 alpha (IL1a) Biomarker Activity (AID 2283070); settings: primary human keratinocytes with fibroblasts; actives raise or lower the signal
How it was run: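 IL-1a was detected by ELISA 24 h after chemical treatment of a co-culture of human skin keratinocytes and foreskin fibroblasts. Gain or loss of signal was fitted against the DMSO baseline.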

[17] = read-out: Matrix Metallopeptidase 9 (MMP9), MMP9 (gene 4318); test: BSK_KF3CT_MMP9: BioMAP Diversity Plus: KF3CT Assay for Matrix Metallopeptidase 9 (MMP9) Biomarker Activity (AID 2283074); settings: primary human keratinocytes with fibroblasts; actives raise or lower the signal;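 on AC50: MMP9 protein level quantified by ELISA in the co-culture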
How it was run: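 MMP-9 quantified by ELISA after 24 h chemical treatment of primary human skin keratinocyte/fibroblast co-cultures; gain or loss fitted against DMSO, with parallel SRB staining (0.1% SRB, 560 nm) for overt cytotoxicity.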

[18] = read-out: urokinase plasminogen activator (uPA), PLAU (gene 5328); test: BSK_KF3CT_uPA: BioMAP Diversity Plus: KF3CT Assay for urokinase plasminogen activator (uPA) Biomarker Activity (AID 2283075); settings: primary human keratinocytes with fibroblasts; actives raise or lower the signal
How it was run: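 ELISA read-out of uPA 24 h after dosing human skin keratinocytes co-cultured with foreskin fibroblasts. Signal change fitted both ways relative to DMSO; sulforhodamine B on parallel cultures marks overt cytotoxicity.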

[19] = read-out: Interleukin-8 (IL8), CXCL8 (gene 3576); test: BSK_LPS_IL8: BioMAP Diversity Plus: LPS Assay for Interleukin-8 (IL8) Biomarker Activity (AID 2283078); settings: primary human HUVEC with PBMC; actives raise or lower the signal
How it was run: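 Human umbilical vein endothelial cells co-cultured with PBMC, LPS-stimulated, exposed to compound for 24 h. IL-8 quantified by ELISA; fitted in both directions against DMSO, with SRB total-protein staining of parallel cultures for cytotoxicity.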

[20] = read-out: Monocyte Chemoattractant Protein-1 (MCP1), CCL2 (gene 6347); test: BSK_LPS_MCP1: BioMAP Diversity Plus: LPS Assay for Monocyte Chemoattractant Protein-1 (MCP1) Biomarker Activity (AID 2283081); settings: primary human HUVEC with PBMC; actives raise or lower the signal;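 on AC50: secreted MCP-1 protein quantified by ELISA in culture supernatant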
How it was run: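 Human umbilical vein endothelial cells co-cultured with PBMC, LPS-stimulated; secreted MCP-1 measured by ELISA 24 h after compound addition. Bidirectional curve fitting against DMSO baseline; SRB total-protein staining in parallel cultures for cytotoxicity.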

Measured: AC50

N#CCCCCC#N
inactive: all assays above

CC(C)COP(=O)(OCC(C)C)OCC(C)C
inactive: all assays above

Oc1ccc(C2(c3ccc(O)cc3)c3ccccc3-c3ccccc32)cc1
active: [1] 178 nM and 3.97 µM | [2] 20 µM and 25.7 µM | [3] 2.68 µM and 2.27 µM | [5] 6.24 µM and 5.65 µM | [6] 2.26 µM and 2.51 µM | [8] 1.47 µM and 1.56 µM | [9] 3.38 µM and 2.61 µM | [10] 3.97 µM and 2.03 µM | [11] 1.61 µM and 1.41 µM | [12] 728 nM and 803 nM | [13] 11.9 µM and 10.4 µM | [14] 6.03 µM and 7.32 µM | [15] 5.12 µM and 5.08 µM | [16] 8.68 µM and 6.35 µM | [17] 5.39 µM and 5.41 µM | [18] 8.33 µM and 9.87 µM | [19] 28.9 µM and 28.2 µM | [20] 16.5 µM and 14.2 µM
inactive: [4] | [7]

Oc1cc(Cl)ccc1Cl
inactive: all assays above

CC1(C)[C@H](C(=O)O[C@H](C#N)c2cccc(Oc3ccccc3)c2)[C@@H]1C=C(Br)Br
active: [3] 7.51 µM and 4.58 µM
inactive: all other assays above

CC(C)(c1cc(Cl)c(O)c(Cl)c1)c1cc(Cl)c(O)c(Cl)c1
inactive: [4]
active: [1] 10.9 µM | [2] 32.5 µM | [3] 29.6 µM | [5] 28.5 µM | [6] 12.2 µM | [7] 16.5 µM | [8] 11 µM | [9] 14.8 µM | [10] 11.1 µM | [11] 10.5 µM | [12] 6.66 µM | [13] 7.95 µM | [14] 7.37 µM | [15] 5.15 µM | [16] 9.44 µM | [17] 8.32 µM | [18] 9.27 µM | [19] 32.5 µM | [20] 31.3 µM

C=CC(=O)OCC(CC)CCCC (stereo not given)
active: [3] 20 µM | [6] 20 µM | [7] 32.2 µM | [8] 27.5 µM | [9] 30.5 µM | [10] 30.4 µM | [11] 16 µM | [12] 20 µM | [16] 6.47 µM | [18] 0.016 µM | [20] 0.016 µM
inactive: [1] | [2] | [4] | [5] | [13] | [14] | [15] | [17] | [19]
